Sampled rows, rich in hits. Any-hit rate of the full collection: about 14%.
A350 autofl: A350 region autofluorescence; Compound autofluorescence, 340/450 nm, Alexa 350 dye-equivalents; stronger effect = higher value; max dye-equivalent concentration, M; hit rate 11% among 59,000; AID 590; in the data active = max dye-equivalent concentration above about 10 nM; inconclusive = mostly about 1.1 nM to 9.6 nM
HADH2 inhib: blocks human hydroxyacyl-CoA dehydrogenase type II; recombinant HADH2, NADH fluorescence, beta-hydroxybutyryl-CoA; Potency, µM (titrated, usually from 57.1 µM), for the others: at the highest dose activity change, negative = inhibition, hits mostly inhibitors; hit rate 3.4% among 73,000; AID 886; note: potency is the fitted concentration of half-maximal effect; % is set by controls: 0 for no effect and ±100 for the full control effect; nearly all actives have a fitted effect of over 60% in size
Target sequence (Q99714 whole entry, looked up, one chain of several): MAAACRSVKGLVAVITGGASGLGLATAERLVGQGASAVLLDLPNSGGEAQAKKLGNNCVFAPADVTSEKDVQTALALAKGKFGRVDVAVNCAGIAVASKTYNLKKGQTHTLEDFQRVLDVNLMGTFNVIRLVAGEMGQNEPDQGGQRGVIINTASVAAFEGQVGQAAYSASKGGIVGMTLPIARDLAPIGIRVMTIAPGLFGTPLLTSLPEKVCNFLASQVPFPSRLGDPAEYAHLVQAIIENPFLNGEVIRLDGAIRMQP
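His-tagged recombinant enzyme from E. coli, 20 nM, preincubated 15 min RT with compound; reaction started with 1 mM NAD+ and 90 uM beta-hydroxybutyryl-CoA in 100 mM Tris-HCl pH 9.0. NADH fluorescence (ex 360/em 450) read over 4 min; last-minus-first difference.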
CRE-bla Fsk: CRE-bla signaling modulation under forskolin stimulation; hit rate 2.5% among 71,000; CHO CRE-bla reporter (cAMP response element driving beta-lactamase), forskolin EC10, beta-lactamase ratio; Potency, µM (titrated, usually from 38.2 µM), without a hit: at the top dose activity change, negative = inhibition, most hits filed as activators; AID 662; active = well fitted activation curve with a large enough effect in the signal ratio, with a control signal flat, not every such curve was filed as active; inconclusive = small, poorly fitted or top-dose-only effect, or effect the other way, or a change in a side signal; the % refers to the signal ratio; note: potency is the fitted concentration of half-maximal effect; % of control where 0% means no effect
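qHTS titration format; CRE-bla CHO reporter; stimulus EC10 NKH 477, a water-soluble forskolin. Read: CCF4 460/530 nm ratio. Potency expressed as AC50 for activators or inhibitors.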
HSD17B inhib: inhibitors of human HSD17B10 dehydrogenase. Q99714. Potency, µM (highest dose often 57.1 µM), inactives show top-dose activity change, negative = inhibition, most hits filed as inhibitors. AID 893. hit rate 7.6% among 75,000. recombinant HSD17B10, NADH fluorescence kinetic;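 note: the protocol describes HADH2 (HSD17B10) and not the HSD17B4 of the title; potency is the fitted concentration of half-maximal effect; % is set by controls: 0 for no effect and ±100 for the full control effect; nearly all actives have a fitted effect of over 70% in size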
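Activity followed as NADH fluorescence increase (ex 360, em 450 nm) every 30 seconds for 4 min, using final 90 uM beta-hydroxybutyryl CoA and 1 mM NAD+. Recombinant His-tagged enzyme, 20 nM, pH 9.0 Tris buffer, 15 min compound preincubation.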
4-MU autofl: compounds fluorescent in 4-MU spectral region | compound autofluorescence, 340/450 nm, 4-MU equivalents; stronger effect = higher value | max dye-equivalent concentration, M | hit rate 11% among 59,000 | AID 589; in the data active = max dye-equivalent concentration above about 10 nM; inconclusive = mostly about 1.1 nM to 9.6 nM
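Intrinsic fluorescence at 340/450 nm (ex/em) was read after 15 min at room temperature in pH 8.0, 100 mM Tris. Each compound concentration expressed as 4-MU-equivalent concentration from a six-point 4-MU standard series on each plate.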
AID923: qHTS Assay for Allosteric/Competitive Inhibitors of Caspase-1: Spectroscopic Profiling in AFC Spectral Region; compound fluorescence, AFC spectral region (405/520 nm); Potency, µM (doses to about 57.5 µM), inactives show top-dose fluorescence increase, most hits filed as activators; hit rate 1.1% among 75,000; AID 923, 2007; note: potency is the fitted concentration of half-maximal effect; 0% is about no effect
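Compound autofluorescence profiled at 405 nm ex/520 nm em during kinetic caspase 1 run (50 nM enzyme, 5 uM Ac-WEHD-AFC, HEPES pH 7.5, 10 mM DTT). Titration up to 57 uM; baseline from regression intercept, normalized to AFC standard curve.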
Active calls of the source: *; i = inactive; ? = inconclusive; · = no result given; ! = a repeat was not active; [ ] = another dose, or the depositor's remark. Unless noted, calls come from the whole dose curve; as a rule, active = well fitted curve in the direction sought with a large enough effect; inconclusive = small, poorly fitted or top-dose-only effect, or another doubt; inactive = no such curve, though single readings can be large; an effect the other way counts as inactive or inconclusive.

SMILES	A350 autofl	HADH2 inhib	CRE-bla Fsk	HSD17B inhib	4-MU autofl	AID923
CCOc1ccc2[nH]c(=O)c(CN(Cc3ccco3)C(=O)c3ccc(Br)cc3)cc2c1	3.4e-08M*	-15%	-2%	13µM*	4.7e-08M*	2%
O=C(Cn1c(-c2cncs2)nc2ccccc21)NCCc1ccccc1	·	-2%	2%	-28%	·	0%
CCCCC(=O)NCCc1c(Cc2ccccc2)[nH]c2ccccc12	·	-1%	?	-29%	·	-1%
COC(=O)C1=C(C)N(Cc2ccccc2)[C@]23O[C@](C(=O)OC)(C(=O)N2C1c1ccccc1)C1CCOC(=O)C13 (stereo not given in full)	·	1%[11.4 µM]	·	7%[11.4 µM]	·	-2%[11.5 µM]
CCCN1C[C@H](CSC)C[C@H]2c3cccc4[nH]cc(c34)C[C@@H]21	?	44%	-23%	7%[25.6 µM]	?	0%[25.7 µM]
COc1ccc(C(=O)N(Cc2ccco2)Cc2cc3cc(C)ccc3[nH]c2=O)cc1OC	4e-08M*	2%	1%	-24%	3.1e-08M*	4%
O=C(O)CNC(=O)c1ccc([N+](=O)[O-])cc1	·	i	-9%	?	·	0%
CC(C)(C)[C@@]1(O)CCN2C[C@@H]3c4ccccc4CCc4cccc(c43)[C@@H]2C1	i	11%	?	-5%	i	-6%
Cc1[nH]nc(N=Cc2c(O)n(C)c(=O)n(C)c2=O)c1-c1ccccc1	2.8e-06M*	418%	?	2%	2.3e-06M*	-1%
COC(=O)n1c(SC)nc2ccccc21	?	-8%	10µM*	2%	?	1%
O=S1(=O)CCN2C=C(Br)C=C(Br)C2=N1	1.1e-07M*	-6%	-8%	?	8.7e-08M*	0%
CCc1cccc2c3c([nH]c12)[C@](CC)(CC(=O)O)OCC3	i	-12%	6%	·	i	·
COC(=O)C(C(C)=O)C(NC(=O)NCc1ccccc1)c1ccccc1 (stereo not given)	·	3%[11.4 µM]	·	3%[11.4 µM]	·	-1%[11.5 µM]
CO[C@@H]1/C=C\O[C@]2(C)Oc3c(C)c(O)c4c(O)c(c(CN5CCN(C)CC5)c(O)c4c3C2=O)NC(=O)/C(C)=C\C=C[C@@H](C)[C@@H](O)[C@H](C)[C@@H](O)[C@H](C)[C@H](OC(C)=O)[C@@H]1C	?	1%[11.4 µM]	-9%[7.6 µM]	-12%[11.4 µM]	?	4%[11.5 µM]
Cn1cccc1C(=O)N1CCC2(CCCN(Cc3ccncc3)C2)CC1	i	3%	0%	7%	i	3%
COc1ccc(C(C(=O)NC2CCCC2)N(CCN(C)C)C(=O)c2snc(C(N)=O)c2N)cc1 (stereo not given)	1.1e-07M*	3%	?	?	1.2e-07M*	2%
CCc1ccc2[nH]c(=O)c(C(c3nnnn3CC3CCCO3)N3CCN4CCCC4C3)cc2c1 (stereo not given)	3.7e-08M*	8%	-6%	?	4.1e-08M*	3%
O=c1c2ccccc2nc2n1CCCS2	·	5%	·	9%	·	1%
CCOC(=O)c1nc2sc3c(c2c(=O)[nH]1)CCCC3	·	32µM*	13%	25µM*	·	10%
O=C(O)[C@@H]1[C@H](C(=O)O)[C@H]2C(=O)C=C[C@H]1N2Cc1ccccc1	i	-11%[11.4 µM]	?	1%[11.4 µM]	i	0%[11.5 µM]
COc1cc2c(cc1OC)-c1nnc(C)n1C(C)(C)C2	·	8%	·	6%	·	0%
Cc1cc(C)c2[nH]c(=O)c(C(c3nnnn3C(C)(C)C)N3CCN(C(=O)c4ccco4)CC3)cc2c1 (stereo not given)	3.1e-08M*	-11%	?	-16%	3.2e-08M*	1%
Nc1c(C(=O)NCc2ccco2)sc2nc(N3CCOCC3)c3c(c12)CCCC3	2.7e-08M*	·	·	·	2.4e-08M*	·
COc1ccc(S(=O)(=O)n2nc(OC(=O)c3ccccc3)cc2N)cc1	1.4e-08M*	16µM*	-10%	0%	1.3e-08M*	-1%
COC(=O)c1ccc(Oc2c(C)oc3c(CN4CCN(C)CC4)c(O)ccc3c2=O)cc1	2.7e-06M*	-165%	8%	32µM*	1.9e-06M*	11%
SMILES	A350 autofl	HADH2 inhib	CRE-bla Fsk	HSD17B inhib	4-MU autofl	AID923
CCC1=C2CC[C@H]3C(=O)N(C)C(=O)[C@H]3[C@H]2[C@@]2(C)C(=NCc3ccccc3)OC(=O)N2C1=O	·	·	·	6%	·	3%
c1ccc(N2CCOCC2)c(Nc2nc3ccccc3n3cnnc23)c1	·	0%	?	8%	·	0%
CCCCOC(=O)n1c(SCC(=O)N(C)C)nc2ccccc21	7e-08M*	3%	?	-18%	5.1e-08M*	0%
Cc1ccc2[nH]c(=O)c(C(c3nnnn3CC3CCCO3)N3CCCc4ccccc43)cc2c1 (stereo not given)	1.2e-08M*	-21%	18%	32µM*	1.2e-08M*	5%
COc1ccc2[nH]c(=O)c(CN(CCCN(C)C)C(=O)Nc3ccc(F)cc3)cc2c1	2.3e-07M*	-22%	8%	32µM*	1.9e-07M*	-1%
O=C(O)/C=C(/c1ccccc1)C(F)(F)F	·	9%	-3%	16%	·	1%
c1ccc(CC2CCN(c3nc4ccccc4n4nnnc34)CC2)cc1	2.5e-07M*	-20%	?	10µM*	2.5e-07M*	3%
O=C(CSc1n[nH]c(-c2ccco2)n1)Nc1sc2c(c1C(=O)Nc1ccccc1)CCCC2	i	-12%	?	-11%	i	1%
CCCCCS(=O)(=O)CCCCCCCCCCn1c(-c2ccc(O)cc2)c(C)c2cc(O)ccc21	·	?	·	32µM*	·	-1%
COC(=O)[C@H](N)Cc1ccc(Cl)cc1	i	-17%	5%	3%	i	-4%
O=C(c1cnccn1)N1CCC2(CC1)CN(Cc1cc(C(F)(F)F)cc(C(F)(F)F)c1)C2	i	-21%	-11%	-8%	i	3%
CCCCCc1nnc(NC(=O)C2CCCO2)s1 (stereo not given)	?	?	6%	-6%	i	-4%
CN1/C(=C\C(=O)COC(=O)C2COc3ccccc3O2)C(C)(C)c2ccccc21 (stereo not given)	1.9e-08M*	-9%	?	?	2.1e-08M*	4%
CC1(C)CC[C@]2(C(=O)O)CC[C@]3(C)C(=CC[C@@H]4[C@@]5(C)CC[C@H](O)C(C)(C)[C@@H]5CC[C@@]43C)[C@@H]2C1	i	19%	?	·	i	·
CCCCC1CN2C(CCC(C)C2c2ccc(Br)cc2)C(=O)O1 (stereo not given)	·	4%[11.4 µM]	·	5%[11.4 µM]	·	2%[11.5 µM]
COc1ccc(-c2nc3c(Br)c(N)c(Br)cc3o2)cc1	6e-07M*	·	·	·	5.8e-07M*	·
COC(=O)C1(CC(C)C)C=C2C(=C(C)C(=O)C2C)CN1 (stereo not given)	·	-3%	-4%	-24%	·	3%
Cc1cc2cc(C(c3nnnn3Cc3ccco3)N3CCc4ccccc43)c(=O)[nH]c2cc1C (stereo not given)	?	-16%	27%	?	?	8%
CCc1nnc(NC(=O)CSc2nnc(CNc3ccc(Cl)cc3)o2)s1	2.1e-08M*	9%	2%	-3%	1.7e-08M*	0%
OC1CCCN(c2c3c(nc4cc(-c5cccc(Cl)c5)nn24)CCC3)C1 (stereo not given)	6.8e-08M*	?	?	?	6.7e-08M*	4%
COC(=O)[C@@]1(Cc2ccc(OC)cc2)[C@H]2c3cc(C(=O)N4CCCC4)n(CCc4ccc(O)c(OC)c4)c3C[C@H]2CN1C(=O)c1ccccc1	·	4%	?	3%	·	2%

Bioassay records (PubChem)
